According to PubChem BioAssay (NCATS):
Results filed as inconclusive are left out. Activity calls are given as the source filed them. Unless noted, calls follow the shape of the full dose curve.

What was measured:
[1] = Primary qHTS for inhibitors of SARS-S pseudo-typed particle cell entry (AID 1479145); settings: outcome: dose series up to 57.1 µM unless noted; also: nearly all actives have a fitted effect of over 45% in size; as to activity change, negative = inhibition: % is scaled to controls: 0 for no effect and ±100 for the full control effect
[2] = Primary qHTS for Huh7 cytotoxicity: counterscreen for inhibitors of MERS-S pseudotyped particle cell entry (AID 1479147); settings: outcome: dose series up to 57.1 µM unless noted
[3] = Primary qHTS for inhibitors of MERS-S pseudo-typed particle cell entry (AID 1479149); settings: outcome: dose series up to 57.1 µM unless noted; also: nearly all actives have a fitted effect of over 60% in size; as to activity change, negative = inhibition: % is scaled to controls: 0 for no effect and ±100 for the full control effect
[4] = Primary qHTS for Vero E6 cytotoxicity: counterscreen for inhibitors of SARS-S pseudo-typed particle cell entry (AID 1479150); settings: outcome: dose series up to 57.1 µM unless noted
[5] = Cytotoxicity counterscreen for inhibitors of SARS-CoV-2 cell entry (AID 1645845); settings: outcome: dose series up to 57.1 µM unless noted; also: nearly all actives have a fitted effect of over 50% in size
Procedure, shortened: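 After a 15 min room-temperature ATPLite 1step step, luminescence reflected ATP remaining in HEK293-ACE2 cells exposed to compound for 1 h plus 48 h at 37 C, with percent activity set by cell and no-cell controls.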

[6] = Primary qHTS to identify inhibitors of SARS-CoV-2 cell entry (AID 1645846); settings: SARS-CoV-2 pseudovirus cell entry assay, luminescence; activity change, negative = inhibition: at 57.1 µM (top of the series) unless noted; also: nearly all actives have a fitted effect of over 45% in size
Procedure, shortened: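 Using luciferase-reporting pseudoviruses carrying Wuhan-Hu-1 spike, the screen tracks entry into stably ACE2-expressing cells over 48 hr. Activity is expressed relative to spike particles versus particles lacking any fusion protein.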

[7] = target: Nuclear receptor subfamily 1 group I member 3 (Homo sapiens) (UniProt Q14994); experiment: Primary qHTS for antagonist of constitutive androstane receptor (CAR) against the NCATS DSHEA and TCM libraries (AID 1794836; active = well fitted curve in the direction sought with a large enough effect; an effect the other way counts as inactive or inconclusive)
Procedure, shortened: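 HepG2 cells stably carrying hCAR and a CYP2B6 luciferase reporter (2,500 cells/well) attached for 5 h, then received compounds with 48 uM CITCO for 24 h at 37C. ONE-Glo luminescence read antagonism; CellTiter-Fluor (405/540 nm) gave viability.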

[8] = KB-8-5-11 P-gp reporter qHTS against the NCATS DSHEA and TCM libraries (AID 1919977; active = well fitted curve in the direction sought with a large enough effect; an effect the other way counts as inactive or inconclusive; also: 0% is about no effect)
Procedure, shortened: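 Viability of drug-resistant KB-8-5-11 cells is measured by CellTiter-Glo luminescence following roughly 72 h treatment at 37C. Substances were titrated, with bortezomib as intraplate control.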

[9] = target: Glutathione peroxidase 1 (Homo sapiens) (UniProt P07203); experiment: Primary qHTS Assay for Inhibitors of Recombinant Selenoprotein Glutathione Peroxidase 1 (GPX1) (AID 1845191; active = well fitted curve in the direction sought with a large enough effect; an effect the other way counts as inactive or inconclusive; also: nearly all actives have a fitted effect of over 65% in size)
Procedure, shortened: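 GPX1 10 nM, GR 100 nM, GSH 1 mM, NADPH 0.5 mM, CHP 0.5 mM (final). 30-min cpd preincubation, RT. Ex340/Em450 read t=0, t=15 min.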

[10] = target: Phospholipid hydroperoxide glutathione peroxidase GPX4 (Homo sapiens) (UniProt P36969); experiment: Primary qHTS Assay for Inhibitors of Recombinant Selenoprotein Glutathione Peroxidase 4 (GPX4) (AID 1845192; active = well fitted curve in the direction sought with a large enough effect; an effect the other way counts as inactive or inconclusive; also: % is scaled to controls: 0 for no effect and ±100 for the full control effect; nearly all actives have a fitted effect of over 65% in size)
Procedure, shortened: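 qHTS, GR-coupled: GPX4 200 nM + cpd 30 min RT → GSH 1 mM, NADPH 0.5 mM, GR 100 nM → CHP 0.5 mM start; fluor 340/450 at t0 and t15 min; no-enzyme wells as control.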

[11] = target: Bile acid receptor (Homo sapiens) (UniProt Q96RI1); experiment: qHTS assay for small molecule agonists of farnesoid X receptor signaling (AID 588527); settings: HEK293T FXR-UAS-bla, beta-lactamase ratio, 16 h; stronger effect = higher value;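 also: 0% = vehicle basal and 100% = reference agonist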
Procedure, shortened: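 FXR-UAS-bla HEK293T, 10% dialyzed FBS; cpds up to 92 uM titration, 16 h 37 C; CCF4 dye 2 h RT; fluorescence. Normalized to chenodeoxycholic acid 100 uM (100%) and DMSO (0%); Hill fit gives EC50, efficacy.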

[12] = target: Peroxisome proliferator-activated receptor delta (Homo sapiens) (UniProt Q03181); experiment: qHTS assay for small molecule agonists of peroxisome proliferator-activated receptor delta signaling (AID 588534);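 also: 0% = DMSO basal wells and 100% = positive control agonist at 10 µM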
Procedure, shortened: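 Titration series tested in agonist mode on beta-lactamase reporter cells; 18 hrs at 37 C after a 5 hr pre-incubation. Readout: CCF4 fluorescence, 2 hrs RT. Hill equation gives EC50 and maximal response.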

Chain of Peroxisome proliferator-activated receptor delta (Homo sapiens) (Q03181 whole entry, looked up): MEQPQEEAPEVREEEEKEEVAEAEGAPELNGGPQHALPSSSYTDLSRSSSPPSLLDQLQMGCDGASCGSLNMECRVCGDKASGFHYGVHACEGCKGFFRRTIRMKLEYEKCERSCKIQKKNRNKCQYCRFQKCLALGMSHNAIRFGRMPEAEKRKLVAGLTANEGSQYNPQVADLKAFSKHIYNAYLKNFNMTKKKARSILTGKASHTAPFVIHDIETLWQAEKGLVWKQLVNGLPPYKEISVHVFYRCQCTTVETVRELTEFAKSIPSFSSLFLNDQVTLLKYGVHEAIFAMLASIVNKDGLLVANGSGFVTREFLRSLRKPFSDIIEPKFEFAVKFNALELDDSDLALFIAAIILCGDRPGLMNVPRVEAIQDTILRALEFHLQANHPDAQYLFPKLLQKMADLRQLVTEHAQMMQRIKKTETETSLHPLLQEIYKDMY
Chain of Glutathione peroxidase 1 (Homo sapiens) (P07203 whole entry, looked up): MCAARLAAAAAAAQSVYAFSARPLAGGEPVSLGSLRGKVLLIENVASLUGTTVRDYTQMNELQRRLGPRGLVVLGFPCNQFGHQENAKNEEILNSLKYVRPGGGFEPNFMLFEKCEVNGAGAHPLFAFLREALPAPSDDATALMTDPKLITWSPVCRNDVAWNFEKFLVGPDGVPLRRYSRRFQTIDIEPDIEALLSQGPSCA
Chain of Nuclear receptor subfamily 1 group I member 3 (Homo sapiens) (Q14994 whole entry, looked up): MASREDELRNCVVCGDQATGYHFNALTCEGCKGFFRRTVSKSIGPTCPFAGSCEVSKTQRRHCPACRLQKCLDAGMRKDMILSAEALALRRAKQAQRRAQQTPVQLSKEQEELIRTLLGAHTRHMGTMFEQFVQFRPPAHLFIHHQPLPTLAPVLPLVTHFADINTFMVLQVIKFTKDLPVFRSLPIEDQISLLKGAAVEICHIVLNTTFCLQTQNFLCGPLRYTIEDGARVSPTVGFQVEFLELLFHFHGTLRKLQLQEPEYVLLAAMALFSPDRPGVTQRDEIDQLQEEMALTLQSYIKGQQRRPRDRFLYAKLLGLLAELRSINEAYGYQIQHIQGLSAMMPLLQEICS
Chain of Phospholipid hydroperoxide glutathione peroxidase GPX4 (Homo sapiens) (P36969 whole entry, looked up): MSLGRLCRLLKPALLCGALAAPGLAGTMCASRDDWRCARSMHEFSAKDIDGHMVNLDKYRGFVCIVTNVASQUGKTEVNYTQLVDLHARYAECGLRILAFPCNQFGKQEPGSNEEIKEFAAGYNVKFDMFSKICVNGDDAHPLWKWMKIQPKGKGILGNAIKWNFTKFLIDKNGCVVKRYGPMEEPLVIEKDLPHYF
Chain of Bile acid receptor (Homo sapiens) (Q96RI1 whole entry, looked up): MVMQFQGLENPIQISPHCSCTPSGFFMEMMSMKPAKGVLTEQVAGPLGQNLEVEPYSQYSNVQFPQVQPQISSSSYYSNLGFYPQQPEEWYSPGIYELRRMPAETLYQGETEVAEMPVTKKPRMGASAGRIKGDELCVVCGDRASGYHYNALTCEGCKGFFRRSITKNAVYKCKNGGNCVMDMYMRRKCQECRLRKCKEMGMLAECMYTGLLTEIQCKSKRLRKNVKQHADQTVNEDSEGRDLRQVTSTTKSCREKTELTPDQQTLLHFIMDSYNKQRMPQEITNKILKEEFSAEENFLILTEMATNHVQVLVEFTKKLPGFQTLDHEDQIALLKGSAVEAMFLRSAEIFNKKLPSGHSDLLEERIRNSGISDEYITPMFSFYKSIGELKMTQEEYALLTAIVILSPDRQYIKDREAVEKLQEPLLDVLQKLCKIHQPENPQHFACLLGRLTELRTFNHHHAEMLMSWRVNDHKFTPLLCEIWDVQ

CC/C=C\C/C=C\C/C=C\C/C=C\C/C=C\C/C=C\CCC(=O)O
3.74%: activity change, negative = inhibition [6]
inactive: Potency [1] | Potency [2] | Potency [3] | Potency [4] | Potency [5] | Potency [7] | Potency [8]

C[C@H]1[C@H](O)[C@@H](C)/C=C/C=C/CC/C=C/C=C/C=C/C=C/C(OC2O[C@H](C)[C@@H](O)[C@H](N)[C@@H]2O)CC2O[C@](O)(CC(O)C(O)CCC(O)CC(O)CC(O)CC(=O)O[C@H]1C)CC(O)C2C(=O)O (stereo partly drawn)
-22.7%: activity change, negative = inhibition [6]
inactive: Potency [1] | Potency [2] | Potency [3] | Potency [4] | Potency [5] | Potency [9]

CS(=O)(=O)n1cc2c(n1)CN([C@H]1CO[C@H](c3cc(F)ccc3F)[C@@H](N)C1)C2
inactive: Potency [1] | Potency [2] | Potency [3] | Potency [4] | Potency [5]
-25.8%: activity change, negative = inhibition [6]

NCc1ccccc1CC(=O)N[C@@H]1C(=O)N2C(C(=O)O)=C(CSc3nnnn3CC(=O)O)CS[C@H]12
-25.4%: activity change, negative = inhibition [6]
inactive: Potency [1] | Potency [2] | Potency [3] | Potency [4] | Potency [5]

CC(=O)OCC(=O)[C@@]1(O)[C@H](C)C[C@H]2[C@@H]3C[C@H](F)C4=CC(=O)C=C[C@]4(C)[C@H]3[C@@H](O)C[C@@]21C
-11.4%: activity change, negative = inhibition [6]
inactive: Potency [1] | Potency [2] | Potency [3] | Potency [4] | Potency [5]

CC(=O)O[C@H]1CC[C@@]2(C)C(=CC[C@H]3[C@@H]4CC[C@H](C(C)=O)[C@@]4(C)CC[C@@H]32)C1
-16.3%: activity change, negative = inhibition [6]
inactive: Potency [1] | Potency [2] | Potency [3] | Potency [4] | Potency [5]

Cc1oc(=O)oc1COC(=O)N1CC[C@@H](N2CC/C(=C\C3=C(C(=O)O)N4C(=O)[C@@H](NC(=O)/C(=N/O)c5nsc(N)n5)[C@H]4SC3)C2=O)C1
inactive: Potency [1] | Potency [2] | Potency [3] | Potency [4] | Potency [5]
-27.9%: activity change, negative = inhibition [6]

OC[C@@H](O)C(O)[C@H](O)CO
inactive: Potency [1] | Potency [2] | Potency [3] | Potency [4] | Potency [5]
2.94%: activity change, negative = inhibition [6]

NC[C@@H]1CC[C@@H](N)[C@@H](O[C@H]2[C@H](O)[C@@H](O[C@H]3O[C@H](CO)[C@@H](O)[C@H](N)[C@H]3O)[C@H](N)C[C@@H]2N)O1
-17.7% [at 27.1 µM]: activity change, negative = inhibition [6]
inactive: Potency [1] | Potency [2] | Potency [3] | Potency [4] | Potency [5]

Nc1c(Br)cc(Br)cc1CNC1CCC(O)CC1 (stereo not drawn)
inactive: Potency [1] | Potency [2] | Potency [3] | Potency [4] | Potency [5]
-18.6%: activity change, negative = inhibition [6]

O=C1C(c2[nH]c3ccc(S(=O)(=O)O)cc3c2O)=Nc2ccc(S(=O)(=O)O)cc21
inactive: Potency [1] | Potency [2] | Potency [3] | Potency [4] | Potency [5]
-23%: activity change, negative = inhibition [6]

COc1cc(O)c(C(=O)Nc2nc(C(=O)NCCN(C(C)C)C(C)C)cs2)cc1OC
inactive: Potency [1] | Potency [2] | Potency [3] | Potency [4] | Potency [5]
-17.9%: activity change, negative = inhibition [6]

CC1CC2C3CCC4=CC(=O)C=CC4(C)C3(F)C(O)CC2(C)C1(O)C(=O)COC(=O)c1cccc(S(=O)(=O)O)c1 (stereo not drawn)
inactive: Potency [1] | Potency [2] | Potency [3] | Potency [4] | Potency [5]
4.79%: activity change, negative = inhibition [6]

CC[C@@H](C)C[C@@H](C)CCCCCCCCC(=O)NC1C[C@@H](O)[C@@H](NCCN)NC(=O)[C@@H]2[C@@H](O)CCN2C(=O)[C@H]([C@H](O)CCN)NC(=O)[C@H]([C@H](O)[C@@H](O)c2ccc(O)cc2)NC(=O)[C@@H]2C[C@@H](O)CN2C(=O)[C@H]([C@@H](C)O)NC1=O (stereo partly drawn)
-9.2% [at 27.1 µM]: activity change, negative = inhibition [6]
inactive: Potency [1] | Potency [2] | Potency [3] | Potency [4] | Potency [5]

CCN(C)C(C)C(O)c1ccccc1 (stereo not drawn)
inactive: Potency [1] | Potency [2] | Potency [3] | Potency [4] | Potency [5] | Potency [9] | Potency [10]
-6%: activity change, negative = inhibition [6]

CC(C)=CCC/C(C)=C/CC/C(C)=C/CC/C(C)=C/CC1=C(C)C(=O)c2ccccc2C1=O
inactive: Potency [1] | Potency [2] | Potency [3] | Potency [4] | Potency [5] | Potency [7] | Potency [8]

O[C@@H]([C@H](O)[C@@H](O)CBr)[C@@H](O)CBr
inactive: activation [11] -2.21% | outcome [12] | Potency [1] | Potency [2] | Potency [3] | Potency [4] | Potency [5] | Potency [6]

c1ccc2scnc2c1
inactive: outcome [12] | Potency [1] | Potency [2] | Potency [3] | Potency [4] | Potency [5]

CC1=CCC(C(C)(C)O)CC1 (stereo not drawn)
inactive: activation [11] -1.09% | outcome [12] | Potency [1] | Potency [2] | Potency [3] | Potency [4] | Potency [5]

C[Si](C)(C)O[Si](C)(C)O[Si](C)(C)C
inactive: outcome [12] | Potency [1] | Potency [2] | Potency [3] | Potency [4] | Potency [5]
-16.4% [at 114 µM]: activity change, negative = inhibition [6]

CN(C)Cc1ccccc1
inactive: outcome [12] | Potency [1] | Potency [2] | Potency [3] | Potency [4] | Potency [5]

C=C/C=C/CC1=C(C)[C@H](OC(=O)[C@H]2[C@H](/C=C(\C)C(=O)OC)C2(C)C)CC1=O
inactive: Potency [1] | Potency [2] | Potency [3] | Potency [4] | Potency [5] | Potency [9] | Potency [10]
